Compounds with a hit are over-represented: about 10% of the library has one in this group of screens.
BAZ2B block: blocks human BAZ2B | Q9UIF8 | AlphaScreen BAZ2B-H3K14Ac peptide displacement | Potency, µM (highest dose often 114 µM), hits mostly inhibitors | 360,000 compounds, 4.4% hits | AID 504333; further: nearly all actives have a fitted effect of over 60% in size
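Complex of BAZ2B and biotin-H3K14Ac (50 nM apiece) forms over 30 min at RT, then faces library compounds up to 110 uM for another 30 min; AlphaScreen beads added, 20 min dark incubation, luminescence read.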
HP1b binding inh: blocks HP1-beta chromodomain binding to methylated histone tails. Potency, µM (titrated, usually from 114 µM), usual class: inhibitors. AlphaScreen HP1-beta / biotin-H3K9me3 peptide binding. P83916. 390,000 compounds, 0.56% hits; further: nearly all actives have a fitted effect of over 70% in size
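HP1-beta protein (50 nM final) preincubated 30 min at room temperature with biotinylated H3(1-18)K9me3 peptide (50 nM) in PBS pH 7.4, 0.01% Tween-20, then compound added for 30 min. AlphaScreen streptavidin donor/nickel chelate acceptor beads (10 ug/mL final), 30 min dark, luminescence read.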
JMJD2A Tudor: blocks the human JMJD2A Tudor domain; AlphaScreen JMJD2A-Tudor / H3K4me3 peptide binding; AID 504339; 390,000 compounds, 4.4% hits; O75164; Potency, µM (doses to about 114 µM), usual class: inhibitors; further: nearly all actives have a fitted effect of over 50% in size
GLS inhibitor: inhibitors of human glutaminase (GLS); O94925; GLS enzymatic activity, qHTS titration; Potency, µM (doses to about 45.5 µM), usual class: inhibitors; 410,000 compounds, 0.21% hits; AID 624170
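Enzyme dispensed in phosphate buffer (45 mM, pH 8.2, 0.02% Tween-20), compounds pinned in, then 1 mM L-glutamine solution and the glutamate oxidase–HRP–Amplex Red mix added; fluorescence read immediately and again after 30 min at room temperature.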
G9a inh: inhibitors of human histone lysine methyltransferase G9a; Q96KQ7; G9a H3K9 monomethylation, AlphaScreen, 2 h; Potency, µM (titrated, usually from 102 µM), actives largely listed as inhibitors; 350,000 compounds, 8.8% hits; further: nearly all actives have a fitted effect of over 75% in size
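Quantitative HTS format: methyltransferase activity on a biotin-tagged H3K9 peptide is measured by AlphaScreen, using a rabbit anti-monomethyl-H3K9 antibody with streptavidin donor and anti-IgG acceptor beads. Final levels are 20 nM enzyme, 500 nM peptide, 20 uM SAM; 2 h RT.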
Numbers stand for hits; 0 = inactive; ? = inconclusive; - = not tested or not shown; [ ] = dose if it differs, or a comment. The call rests on the fitted dose curve; in most records, active means well fitted curve in the direction sought with a large enough effect; inconclusive means small, poorly fitted or top-dose-only effect, or another doubt; inactive means no such curve, though single readings can be large; an effect the other way counts as inactive or inconclusive.

SMILES	BAZ2B block	HP1b binding inh	JMJD2A Tudor	GLS inhibitor	G9a inh
COc1ccc(-n2c(O)c(/C=N/NS(=O)(=O)c3cc(C)ccc3C)c3ccccc3c2=O)cc1OC	44.7µM	0	50.1µM	0	?
O=C(Nc1ccc2c(c1)OCO2)c1cc(-c2ccc(O)cc2)on1	0	0	0	0	0
CCCC1O[C@@H]2C[C@H]3[C@@H]4CCC5=CC(=O)C=C[C@]5(C)C4[C@@H](O)C[C@]3(C)[C@]2(C(=O)CO)O1 (stereo not given in full)	-	-	-	-	0[12.7 µM]
COc1cccc(C(=O)NCc2ccc(-c3nc4ccccc4s3)cc2)c1	0	0	0	0	0
O=C1NC(=S)N(c2cccc(Cl)c2)C12CCCCC2	0	0	0	0	0
COc1ccc(C(=S)N2CCOCC2)cc1OC(=O)c1ccc([N+](=O)[O-])cc1[N+](=O)[O-]	?	?	0	0	40µM
CC(CNC(=O)c1ccc2nc(Cc3ccccc3)oc2c1)c1ccccc1 (stereo not given)	0	0	0	0	0
CC1CC(C(F)(F)C(F)(F)F)n2nc(C(=O)O)cc2N1 (stereo not given)	?	0	0	16µM	0
CCN(C(=O)CSc1ncc2c(n1)-c1cc(Cl)ccc1N(Cc1ccccc1)S2(=O)=O)c1cccc(C)c1	0	0	0	0	0
Nc1ccc(OCc2ccccc2)cc1[N+](=O)[O-]	-	?	40µM	0	-
O=C(c1cccnc1)C1Cc2ccccc2C1=O (stereo not given)	?	0	0	0	40µM
Cc1cc(C)cc(OCC(=O)OCCN2C(=O)c3ccccc3C2=O)c1	0	0	0	0	56µM
N#Cc1nc(-c2ccco2)oc1N1CCN(c2cccc(Cl)c2)CC1	25.1µM	?	?	0	?
CCCCNS(=O)(=O)c1ccc(Br)cc1N1CCC[C@H]1CO	-	0	0	0	-
CCOC(=O)CC1Sc2ccccc2NC1=S (stereo not given)	0	0	0	0	45µM
COc1cc2c(cc1OC)C(C)N(C(=O)c1cc3n(n1)C(C(F)(F)F)CC(c1ccco1)N3)CC2 (stereo not given)	?	0	?	0	17.8µM
CCN(CC)CCn1c2c(c(SCC(=O)Nc3ccc4c(c3)OCO4)nc1=O)CCC2	0	0	0	0	35.5µM
Cc1ccc(C(C)C)cc1OCCn1cncn1	79.4µM	50.1µM	2.24µM	0	11.2µM
Cc1ccc(C(=O)OCC(=O)Nc2ccccc2)cc1NC(=O)c1ccco1	-	0	0	0	0
CCOc1cc(C(=O)CCC(=O)OCC(=O)Nc2ccc(F)cc2)ccc1O	0	0	0	0	0
CCN(C(=O)CN1CCCc2ccccc21)c1c(N)n(Cc2ccccc2)c(=O)[nH]c1=O	0	-	-	-	0
CCn1c(SC(C)C(=O)O)nc2sc3c(c2c1=O)CCC3 (stereo not given)	50µM	0	89µM	0	?
COC(=O)Nc1nc2ccc(-c3n[nH]c(=O)c4ccccc34)cc2[nH]1	?	0	?	0	50µM
Cc1cnc(CNc2ncncc2-c2ccccc2C)cn1	-	-	-	-	0[0.501 µM]
Cc1ccc(CNC(=O)CN(c2cc(C)cc(C)c2)S(=O)(=O)c2c(C)noc2C)cc1	-	0	0	0	0
SMILES	BAZ2B block	HP1b binding inh	JMJD2A Tudor	GLS inhibitor	G9a inh
CO[C@H]1[C@H](O[C@H]2O[C@@H](C)[C@@H](O[C@@H]3C[C@](C)(O)[C@H](O)[C@H](C)O3)[C@@H](N(C)C)[C@@H]2O)[C@@H](CC=O)C[C@@H](C)[C@@H](O[C@H]2CC[C@H](N(C)C)[C@H](C)O2)/C=C\C=C/C[C@@H](C)OC(=O)C[C@H]1O	-	-	-	0	0[21.5 µM]
O=C1c2cccc3cccc(c23)C(=O)N1CC1CCN(CC(O)COc2ccc3ccccc3c2)CC1 (stereo not given)	?	?	13µM	0	10µM
Cc1ccc(-c2cc(C(=O)N3CC(C)OC(C)C3)c3ccccc3n2)o1 (stereo not given)	0	0	0	0	10µM
O=C(COC(=O)[C@H](Cc1c[nH]c2ccccc12)NC(=O)c1ccc(Cl)cc1)Nc1ccc2c(c1)OCO2	56µM	0	?	0	?
O=c1cc(-c2ccc(O)c(O)c2)oc2cc(O)c(C3OC(CO)C(O)C(O)C3O)c(O)c12 (stereo not given)	?	0	25µM	0	0[12.7 µM]
O=C(COC(=O)c1ccccc1O)NNC(=O)c1ccc(Br)cc1	0	0	0	0	?
COc1cccc(NC(=S)N2CCN(c3ccccn3)CC2)c1	0	0	89µM	?	0
CC(C)(C)CC(=O)Nc1nn[nH]n1	79.4µM	0	56.2µM	0	?
Nc1cc(S(=O)(=O)O)cc2ccc(S(=O)(=O)O)cc12	-	0	0	0	-
Cc1ccc(NC(=S)N(CCCN2CCOCC2)Cc2ccco2)cc1C	?	0	0	0	0
CC1CCc2nc3ccc(S(=O)(=O)N4CCC(C(=O)O)CC4)cc3c(C(=O)O)c2C1 (stereo not given)	?	0	?	0	31.6µM
COc1cc(C2/C(=C(\O)c3ccc4c(c3)OCCO4)C(=O)C(=O)N2Cc2ccccc2)ccc1O (stereo not given)	50.1µM	0	0	0	-
CSC1=NSC2=NC(=O)/C(=C\c3coc4ccccc4c3=O)C(=N)N12	?	0	0	0	?
COc1ccccc1Nc1nc2c(S(=O)(=O)c3ccc(C(C)C)cc3)nnn2c2ccsc12	0	0	0	0	0
COc1ccccc1CCNC(=O)Cc1c(C)c2c(O)cc(C)cc2oc1=O	0	0	0	0	0
CCCN1CCN(C(=O)c2ccc(S(=O)(=O)N(C)c3ccccc3OC)cc2)CC1	-	-	-	0	-
O=C(c1cc2ccccc2o1)N1CCN(S(=O)(=O)c2ccccc2)CC1	0	0	0	0	?
C=CCn1c(NCc2ccc(N(C)C)cc2)nc2ccccc21	45µM	?	?	0	?
Cc1ccc(C(=O)NC(=S)NNC(=O)COc2ccccc2C)cc1	0	0	22µM	0	3.5µM
Cc1ccccc1-c1csc(C(C)(O)c2ccc(F)c(F)c2)n1 (stereo not given)	-	-	-	0	-
CCn1c(SCC(=O)O)nnc1-c1ccccc1	0	0	0	0	0
O=C(O)c1cccc(-c2ccc(/C=N/NC(=O)c3cccnc3)o2)c1	?	0	?	0	13µM
COc1ccc(N2CCN(C(=O)Cc3ccc(C)cc3)CC2)cc1	0	0	0	0	71µM
CCOc1ccc(C(=O)NCC(=O)OCc2nnc(-c3ccccc3)o2)cc1OCC	0	0	0	0	0
COc1ccc(/C=N/N=C2/NC(=O)C(CC(=O)O)S2)cc1OS(=O)(=O)c1ccccc1 (stereo not given)	0	0	0	0	?
CCOC(=O)c1cc(S(=O)(=O)Nc2cc(C)c(Cl)cc2OC)[nH]n1	0	0	?	0	14.1µM
